Assay results taken from PubChem BioAssay (Tox21).
“And” between values parts separate entries of the source, which are not always exact repeats. Equal values may be shown once. Records with an inconclusive call do not appear. Where a call stands in place of a potency, no number is given. Where a structure was tested more than once in an assay, its records may differ in their call. The source made the active and inactive calls. Unless noted, the call rests on the fitted dose curve; in most records, active means well fitted curve in the direction sought with a large enough effect in the repeat runs; inconclusive means weak or mixed curves; inactive means no such curve, though single readings can be large; an effect the other way counts as inactive or inconclusive.

Tests used:
[1] = qHTS assay to test for compound auto fluorescence at 535 nm (green) in HEK293 cells (AID 720680)
[2] = qHTS assay to test for compound auto fluorescence at 460 nm (blue) in HEK293 cell free culture (AID 720681)
Method in brief: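 Test compounds were pinned into cell-free culture medium (DMEM with 10% FBS) and fluorescence was read directly at Ex/Em 405/460 nm. Signals were expressed as fluorescence equivalents of triamterene, with DMSO vehicle as control.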

[3] = qHTS assay to test for compound auto fluorescence at 535 nm (green) in HEK293 cell free culture (AID 720682)
Method in brief: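 Steps: dispense DMEM/10% FBS into empty wells; pin in compound or DMSO; measure fluorescence at 485/535 nm. Values are fluorescein equivalents.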

[4] = qHTS assay to test for compound auto fluorescence at 590 nm (red) in HEK293 cell free culture (AID 720683)
Method in brief: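 Tox21 10K library compounds were pinned into cell-free DMEM with 10% FBS and fluorescence was read at excitation 540 nm. Activity is expressed as Rose Bengal sodium equivalency.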

[5] = qHTS assay to test for compound auto fluorescence at 590 nm (red) in HepG2 cell free culture (AID 720684)
Method in brief: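 Measured in medium alone (MEM containing 10% FBS) following pintool addition of compound; emission at 590 nm with 540 nm excitation, referenced to Rose Bengal sodium.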

[6] = qHTS assay to test for compound auto fluorescence at 460 nm (blue) in HepG2 cell free culture (AID 720685)
Method in brief: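 Compound (23 nL) or DMSO pinned into cell-free MEM with 10% FBS; blue fluorescence read at 405/460 nm excitation/emission, expressed as auto-fluorescence equivalency to triamterene.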

[7] = qHTS assay to test for compound auto fluorescence at 460 nm (blue) in HepG2 cells (AID 720687)
Method in brief: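 Cells (2,000/well in MEM with 10% FBS) attached overnight at 37 C, then were exposed to compound or DMSO for 1 hr at 37 C, 5% CO2. Fluorescence read at Ex/Em 405/460 nm, expressed as triamterene-equivalent signal.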

[8] = target: Glucocorticoid receptor (Homo sapiens) (UniProt P04150); assay: qHTS assay to identify small molecule agonists of the glucocorticoid receptor (GR) signaling pathway (AID 720691; active means well fitted activation curve with a large enough effect in the signal ratio in the repeat runs, not every such curve was filed as active; the % refers to the signal ratio)
Glucocorticoid receptor (Homo sapiens), sequence (P04150 whole entry, looked up): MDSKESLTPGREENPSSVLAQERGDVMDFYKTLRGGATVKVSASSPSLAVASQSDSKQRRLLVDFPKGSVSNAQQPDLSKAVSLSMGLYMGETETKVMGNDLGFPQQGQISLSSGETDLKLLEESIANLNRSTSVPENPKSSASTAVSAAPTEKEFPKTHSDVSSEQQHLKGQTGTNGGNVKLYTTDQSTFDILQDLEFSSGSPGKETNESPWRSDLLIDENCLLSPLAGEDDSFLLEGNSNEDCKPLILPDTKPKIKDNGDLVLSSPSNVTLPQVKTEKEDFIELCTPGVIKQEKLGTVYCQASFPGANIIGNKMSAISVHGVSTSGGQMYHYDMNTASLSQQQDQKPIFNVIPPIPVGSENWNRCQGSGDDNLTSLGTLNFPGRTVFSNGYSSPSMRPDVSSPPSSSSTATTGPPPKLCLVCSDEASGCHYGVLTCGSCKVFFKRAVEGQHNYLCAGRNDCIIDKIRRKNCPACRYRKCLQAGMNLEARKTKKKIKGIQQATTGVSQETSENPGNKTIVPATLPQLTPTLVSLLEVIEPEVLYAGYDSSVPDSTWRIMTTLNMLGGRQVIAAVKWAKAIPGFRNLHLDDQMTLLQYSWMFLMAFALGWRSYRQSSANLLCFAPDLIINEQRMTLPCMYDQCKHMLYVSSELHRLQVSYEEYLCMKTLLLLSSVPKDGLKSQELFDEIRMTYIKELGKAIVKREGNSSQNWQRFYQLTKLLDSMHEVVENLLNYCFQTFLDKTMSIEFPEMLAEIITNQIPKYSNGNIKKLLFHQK
Method in brief: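 Reporter read-out: fluorescence intensity following 2 h room-temperature LiveBLAzer B/G FRET substrate loading. Prior step: GR-bla HeLa cells held 4 h, then treated 18 h at 37 C.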

[9] = target: Glucocorticoid receptor (Homo sapiens) (UniProt P04150); assay: qHTS assay to identify small molecule antagonists of the glucocorticoid receptor (GR) signaling pathway (AID 720692; active means well fitted inhibition curve with a large enough effect in the signal ratio in the repeat runs, not every such curve was filed as active; the % refers to the signal ratio)
Method in brief: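 Dexamethasone (5 nM final) stimulated a stably integrated GRE-beta-lactamase reporter in HeLa cells during 18 h co-incubation with compounds; signal was quantified as fluorescence intensity of B/G FRET substrate after 2 h.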

[10] = qHTS assay to identify small molecule antagonists of the glucocorticoid receptor (GR) signaling pathway - cell viability counter screen (AID 720693); further: nearly all actives have a fitted effect of over 55% in size; further: potency means the concentration at half of the fitted maximal effect
[11] = qHTS assay for identifying genotoxic compounds that show differential cytotoxicity against isogenic chicken DT40 cell lines with known DNA damage response pathways - wild type cell line (AID 743012); further: nearly all actives have a fitted effect of over 60% in size; further: potency means the concentration at half of the fitted maximal effect
Method in brief: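 Using parental DT40 (300 cells/well), compounds delivered in DMSO incubate 40 h at 37 C/5% CO2. CellTiter-Glo reagent then stands 30 min at room temperature, and luminescence gives cell viability.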

[12] = qHTS assay for identifying genotoxic compounds that show differential cytotoxicity against isogenic chicken DT40 cell lines with known DNA damage response pathways - Rev3 mutant cell line (AID 743014); further: nearly all actives have a fitted effect of over 55% in size; further: potency means the concentration at half of the fitted maximal effect
[13] = qHTS assay for identifying genotoxic compounds that show differential cytotoxicity against isogenic chicken DT40 cell lines with known DNA damage response pathways - Rad54/Ku70 mutant cell line (AID 743015); further: nearly all actives have a fitted effect of over 60% in size; further: potency means the concentration at half of the fitted maximal effect
[14] = qHTS assay to identify small molecule antagonists of the androgen receptor (AR) signaling pathway - cell viability counter screen (AID 743033; further: nearly all actives have a fitted effect of over 45% in size; further: potency means the concentration at half of the fitted maximal effect)
[15] = qHTS assay to identify small molecule antagonists of the androgen receptor (AR) signaling pathway using the MDA cell line - cell viability counter screen (AID 743041; further: nearly all actives have a fitted effect of over 45% in size; further: potency means the concentration at half of the fitted maximal effect)
Method in brief: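 Viability counter screen run alongside the AR antagonist reporter: cells seeded 5 h before compound, R1881 added, 16 h incubation at 37C without CO2, fluorescent CellTiter-Fluor signal quantified.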

[16] = qHTS assay to test for compound auto fluorescence at 535 nm (green) in HepG2 cell free culture (AID 720686)
[17] = target: Androgen receptor (Homo sapiens) (UniProt P10275); assay: qHTS assay to identify small molecule agonists of the androgen receptor (AR) signaling pathway using the MDA cell line (AID 743040; further: nearly all actives have a fitted effect of over 20% in size)
Androgen receptor (Homo sapiens), sequence (P10275 whole entry, looked up): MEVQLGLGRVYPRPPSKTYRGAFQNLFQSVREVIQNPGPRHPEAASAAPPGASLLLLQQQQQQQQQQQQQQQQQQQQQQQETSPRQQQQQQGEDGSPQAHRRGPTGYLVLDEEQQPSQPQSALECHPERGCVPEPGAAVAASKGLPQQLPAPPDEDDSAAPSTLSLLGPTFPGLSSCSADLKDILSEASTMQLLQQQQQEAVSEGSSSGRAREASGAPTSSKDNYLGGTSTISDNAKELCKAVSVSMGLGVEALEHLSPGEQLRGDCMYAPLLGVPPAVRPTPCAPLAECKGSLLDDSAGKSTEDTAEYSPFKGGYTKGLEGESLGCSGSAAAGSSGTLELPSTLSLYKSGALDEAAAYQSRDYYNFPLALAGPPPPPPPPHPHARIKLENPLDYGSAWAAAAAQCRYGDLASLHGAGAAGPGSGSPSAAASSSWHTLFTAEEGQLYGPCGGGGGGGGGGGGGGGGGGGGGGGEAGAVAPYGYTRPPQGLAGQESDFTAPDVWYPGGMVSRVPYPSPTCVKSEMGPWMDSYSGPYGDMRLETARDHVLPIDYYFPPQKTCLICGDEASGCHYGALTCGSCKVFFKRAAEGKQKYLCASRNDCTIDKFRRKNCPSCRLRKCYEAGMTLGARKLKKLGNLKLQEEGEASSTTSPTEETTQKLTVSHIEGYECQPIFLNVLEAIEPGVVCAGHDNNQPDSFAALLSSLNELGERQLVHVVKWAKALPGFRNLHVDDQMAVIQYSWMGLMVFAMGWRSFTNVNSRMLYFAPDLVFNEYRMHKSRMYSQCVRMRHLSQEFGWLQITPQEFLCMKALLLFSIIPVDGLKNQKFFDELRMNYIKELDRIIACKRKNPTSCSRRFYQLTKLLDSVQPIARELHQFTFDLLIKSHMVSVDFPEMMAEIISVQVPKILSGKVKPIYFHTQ
Method in brief: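 Luminescence from ONE-Glo, read after 30 min at room temperature, reflects MMTV-driven luciferase in MDA-kb2 cells (AR- and GR-responsive). Treatment lasted 16 h at 37C, 0% CO2.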

[18] = target: Androgen receptor (Homo sapiens) (UniProt P10275); assay: qHTS assay to identify small molecule antagonists of the androgen receptor (AR) signaling pathway using the MDA cell line (AID 743042; further: potency means the concentration at half of the fitted maximal effect; nearly all actives have a fitted effect of over 55% in size)
Method in brief: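 MDA-kb2 cells (human breast carcinoma, stably carrying an MMTV-luciferase reporter responsive to AR and GR) were plated at 3,000 cells/well and preincubated 5 hr at 37C, then given compound plus R1881 agonist for 16 h. ONE-Glo luminescence was read.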

| SMILES | outcome [1] | outcome [2] | outcome [3] | outcome [4] | outcome [5] | outcome [6] | outcome [7] | outcome [8] | Potency [9] | Potency [10] | Potency [11] | Potency [12] | Potency [13] | Potency [14] | Potency [15] | outcome [16] | outcome [17] | Potency [18] |
| --- | --- | --- | --- | --- | --- | --- | --- | --- | --- | --- | --- | --- | --- | --- | --- | --- | --- | --- |
| CCCCCCCCCCCCCCCCn1cc[n+](C)c1 | inactive | inactive | inactive | inactive | inactive | inactive | inactive | inactive | inactive | – | – | – | – | – | – | – | – | – |
| OCCOc1ccccc1 | inactive | inactive | inactive | inactive | inactive | inactive | inactive | inactive | inactive | inactive | inactive | inactive | inactive | inactive | inactive | – | – | – |
| COc1ccc(N)cc1 | inactive | inactive | inactive | inactive | inactive | inactive | inactive | inactive | inactive | inactive | inactive | 60.6 µM (active) and 45.4 µM (active) | 53.5 µM (active) and 60.6 µM (active) and inactive | inactive | inactive | – | – | – |
| CCCCCCCCCCCCn1cc[n+](C)c1 | inactive | inactive | inactive | inactive | inactive | inactive | inactive | inactive | inactive | – | – | – | – | – | – | inactive | – | – |
| CCCn1cc[n+](C)c1 | inactive | inactive | inactive | inactive | inactive | inactive | inactive | inactive | inactive | inactive | inactive | inactive | inactive | inactive | inactive | inactive | – | – |
| CC(Cl)(Cl)C(=O)O | inactive | inactive | inactive | inactive | inactive | inactive | inactive | inactive | inactive | inactive | inactive | inactive | inactive | inactive | inactive | inactive | – | – |
| COP(=O)(OC)OC=C(Cl)Cl | inactive | inactive | inactive | inactive | inactive | inactive | inactive | – | – | inactive | 9.44 µM (active) and inactive | 11.9 µM (active) and inactive | 13.3 µM (active) and inactive | inactive | inactive | inactive | – | – |
| CCC[N+]1(C)CCCCC1 | inactive | inactive | inactive | inactive | inactive | inactive | inactive | – | – | inactive | inactive | inactive | inactive | inactive | inactive | inactive | – | – |
| O=C(O)c1nc(Cl)ccc1Cl | inactive | inactive | inactive | inactive | inactive | inactive | inactive | inactive | inactive | inactive | inactive | inactive | inactive | inactive | inactive | – | – | – |
| CCC[N+]1(C)CCCC1 | inactive | inactive | inactive | inactive | inactive | inactive | inactive | – | – | inactive | inactive | inactive | inactive | inactive | inactive | inactive | – | – |
| CC(=O)[O][Hg][c]1ccccc1 | inactive | inactive | inactive | inactive | inactive | inactive | inactive | – | – | 952 nM (active) and 485 nM (active) and 436 nM (active) | 211 nM (active) and 271 nM (active) and 109 nM (active) | 376 nM (active) and 152 nM (active) and 122 nM (active) | 237 nM (active) and 152 nM (active) and 86.3 nM (active) | 5.35 µM (active) and 1.37 µM (active) and 1.95 µM (active) | 5.31 µM (active) and 3.82 µM (active) and 3.06 µM (active) | inactive | inactive | 2.98 µM (active) and 1.92 µM (active) and 2.17 µM (active) |
| Nc1ccccc1 | inactive | inactive | inactive | inactive | inactive | inactive | inactive | inactive | inactive | inactive | inactive | inactive | inactive | inactive | inactive | inactive | – | – |
| Cc1cc(Cl)ccc1N | inactive | inactive | inactive | inactive | inactive | inactive | inactive | inactive | inactive | inactive | inactive | inactive | inactive | inactive | inactive | inactive | – | – |
| C1CCC(NC2CCCCC2)CC1 | inactive | inactive | inactive | inactive | inactive | inactive | inactive | inactive | inactive | inactive | inactive | inactive | inactive | inactive | inactive | – | – | – |
| CCCCCCCCCCCCOS(=O)(=O)O | inactive | inactive | inactive | inactive | inactive | inactive | inactive | inactive | inactive | inactive | inactive | inactive | inactive | inactive | inactive | inactive | – | – |
